# Compounds with a hit are over-represented: about 0.82% of the library has one in this group of screens.
# DUSP3 inh: DUSP3 (human) phosphatase inhibition; P51452; recombinant VHR phosphatase, pNPP absorbance; inhibition, % at 13.3 µM; hit rate 0.52% among 290,000; in the data active = inhibition above about 50%
# TcdB GH inh: inhibitors of Clostridioides difficile toxin B glycohydrolase; TcdB glycohydrolase enzymatic assay, plate reader; inhibition, % at 9.99 µM; P18177; hit rate 0.24% among 350,000; in the data active = inhibition above about 10%
# PrPC TRFRET: reduces human prion protein on the cell surface. inhibition, % at 13.8 µM. P04156. cell surface PrPC, TR-FRET read-out. hit rate 0.43% among 370,000. AID 720596; in the data active = inhibition above about 24%; also: 0% = median of the test wells and 100% = reference compound wells
# PrPC confirm: cell surface PrPC inhibition, TR-FRET confirmation; shares compounds with PrPC TRFRET; cell surface PrPC level; inhibition, % at 13.8 µM; hit rate 65% among 1,500; AID 743200; in the data active = inhibition above about 25%
# LD9 tox: LD9 cell cytotoxicity, PrPc inhibitor counter-screen | inhibition, % at 13.8 µM | LD9 cells cytotoxicity, luminescence viability | shares compounds with PrPC TRFRET | hit rate 29% among 1,500 | AID 743201; in the data active = inhibition above about 9.5%
# * hit, by the source's call; · = no result shown.
SMILES,DUSP3 inh,TcdB GH inh,PrPC TRFRET,PrPC confirm,LD9 tox
CC1=C(C(=O)OCc2ccccc2)C(c2ccccc2Cl)NC(=O)N1C (configuration not stated),4,3,22,·,·
CCN(CC)S(=O)(=O)c1cccc(C(=O)NCCc2ccccc2)c1,·,1,5,·,·
C/C=C/c1ccc2c(c1)O[C@H](CN(C)C)[C@@H](C)CN([C@H](C)CO)S2(=O)=O,·,0,·,·,·
COC(=O)[C@H]1[C@H](CO)[C@H]2Cn3c(ccc(-c4ccncc4)c3=O)[C@H]2N1CC1CCCC1,·,0,·,·,·
COCc1cn(CC[C@@H]2CC[C@H](NC(=O)Cc3cccnc3)[C@H](CO)O2)nn1,·,-2,·,·,·
Cc1cc(F)ccc1-c1cc(C(=O)Nc2ccc(F)cc2)[nH]n1,·,1,8,·,·
Cc1ccc(NS(=O)(=O)c2ccc3c(c2)NC(=O)CCS3)cc1F,-8,1,8,·,·
Cc1onc(-c2ccccc2Cl)c1C(=O)Nc1nnc(-c2ccc(Br)cc2)s1,15,3,26*,41*,-5
C[C@@H]1CN([C@H](C)CO)C(=O)c2cc(NC(=O)NC3CCCCC3)ccc2O[C@@H](C)CCCCO[C@H]1CN(C)Cc1ccc2c(c1)OCO2,·,1,·,·,·
C[C@@H]1CN([C@H](C)CO)S(=O)(=O)c2ccc(C3=CCCCC3)cc2O[C@@H]1CN(C)Cc1ccncc1,·,0,·,·,·
N=C1C(c2nc3ccccc3s2)=C(O)CN1NC(=O)c1c[nH]c2ccccc12,8,-2,26*,34*,6
C[C@H]1CN([C@@H](C)CO)S(=O)(=O)c2ccc(C3=CCCCC3)cc2O[C@H]1CN(C)C(=O)C1CCCCC1,·,2,·,·,·
C[C@@H]1CN([C@@H](C)CO)C(=O)c2cc(NC(=O)Nc3ccc4c(c3)OCO4)ccc2O[C@H]1CN(C)S(C)(=O)=O,·,0,·,·,·
CCCCC(=O)NC(c1ccccc1)c1ccc2cccnc2c1O (configuration not stated),19,3,29*,27*,19*
COc1cc(C(=O)Nc2ccc3c(c2)nc(C)n3C)cc(OC)c1OC,4,2,8,·,·
O=C(/C=C/c1ccco1)NC(=S)Nc1ccccc1N1CCOCC1,6,·,-8,·,·
O=C(Nc1ccc(N2CCCC2)c(Cl)c1)c1ccc2c(c1)OCCO2,·,·,7,·,·
Cc1cc2cc(CNC(=O)Nc3cccc(Cl)c3)ccc2n1C,11,2,35*,44*,-2
Cc1ccc(S(=O)(=O)Nc2cccc3cccnc23)cc1,18,·,39*,72*,82*
O=C(CSc1nnc(COc2ccc(Cl)cc2)n1Cc1ccco1)Nc1ccc2c(c1)OCO2,·,·,25*,22,3
CN(C)C(=O)C[C@@H]1C=C[C@H](NC(=O)Nc2cccc(F)c2)[C@@H](CO)O1,·,-21,·,·,·
COc1cc(/C=N/n2c(-c3cc(C)[nH]n3)n[nH]c2=S)cc(OC)c1OC,18,9,-3,·,·
CSc1nc(-c2cccs2)c(C#N)c(=O)[nH]1,6,0,59*,87*,-1
O=C(Nc1ccc(F)cc1)N1CC(=O)N2[C@H](C1)[C@H](c1ccc(-c3cccc(F)c3)cc1)[C@@H]2CO,·,1,·,·,·
COC(=O)c1cc(CNC(=O)c2ccc(S(=O)(=O)N(C)c3ccccc3)cc2)ccc1OC,·,1,4,·,·
SMILES,DUSP3 inh,TcdB GH inh,PrPC TRFRET,PrPC confirm,LD9 tox
Cc1ccc(SC2=C[C@@]3(O)CC[C@@H](O)[C@@](Sc4ccc(C)cc4)(C2=O)[C@H]3O)cc1,·,2,27*,20,-9
C=C1C(=O)OC2CC3(C)OC3C3OC3C3=CC(OC3=O)C12 (configuration not stated),·,0,93*,80*,21*
CN(C)S(=O)(=O)c1ccc(N2CCCC2)c(C(=O)Nc2nccs2)c1,·,1,52*,54*,-5
O=C(c1ccccc1)N(Cc1ccc(F)cc1)Cc1nc2ccccc2c(=O)[nH]1,22,·,-1,·,·
Cn1c(=O)c(C(=O)CSc2nncs2)c(N)n(Cc2ccccc2)c1=O,10,1,66*,65*,2
COc1ccc(-c2csc(NC(=O)c3ccccc3NS(=O)(=O)c3ccc(F)c(F)c3)n2)cc1,5,1,32*,44*,38*
CCOc1ccc(C(C)=O)cc1CSC(=N)N,20,1,3,·,·
Brc1ccc(-c2nc3ccc(Br)cn3c2Cc2ccccc2)cc1,·,0,15,·,·
COc1ccc2c3c(n(C)c2c1)[C@H](CO)N(C(=O)Cc1ccccn1)CC31CCN(CC2CCCCC2)CC1,·,-1,·,·,·
COc1ccc(C(=O)Nc2nnc(Cc3cccs3)s2)cc1OC,26,·,65*,36*,-1
CCOC(=O)c1c(-c2ccccc2)csc1NC(=O)CSc1nncs1,34,·,42*,39*,-1
COc1ccc(S(=O)(=O)N(C)C[C@@H]2OCCCC[C@H](C)Oc3ccc(N(C)C)cc3C(=O)N([C@H](C)CO)C[C@@H]2C)cc1,·,-18,·,·,·
C[C@@H](NC(=O)C[C@H]1CC[C@H]2[C@@H](COC[C@H](O)CN2C(=O)Nc2ccccc2)O1)c1ccccc1,·,0,·,·,·
CN(C)c1ccc(C=c2c3ccccc3n3c2cc(-c2ccccc2)[n+]3C)cc1,·,4,-1,·,·
C[C@H](CO)N1C[C@H](C)[C@@H](CN(C)Cc2ccccc2)Oc2ccc(NC(=O)Cc3cn(C)c4ccccc34)cc2C1=O,·,-2,·,·,·
CCOc1ccc(-n2nc3c(=S)[nH]nc(C)c3c2C)cc1,-11,·,92*,125*,-4
CCOc1ccc(-n2nc3c(SCCN4CCCC4)nnc(C)c3c2C)cc1,12,1,55*,74*,-3
CO[C@@H]1CN(C)C(=O)c2ccc(NS(=O)(=O)c3ccc(Cl)cc3)cc2OC[C@@H](C)NC[C@@H]1C,·,-4,·,·,·
COc1ccc(COCC23N=C4SCCCN4[C@H](c4ccccc4O2)[C@H]3COC(=O)c2ccccc2)cc1,·,0,·,·,·
CCc1ccc(/C=C2/SC(=S)N(CCC(=O)Nc3ccc(C(=O)O)cc3)C2=O)cc1,63,0,5,·,·
C[C@H](O)C#Cc1cnc2c(c1)C(=O)N([C@@H](C)CO)C[C@H](C)[C@@H](CN(C)Cc1cccc(F)c1)O2,·,0,·,·,·
C[C@@H]1CN([C@@H](C)CO)C(=O)c2cc(-c3cncnc3)cnc2O[C@H]1CN(C)C(=O)Nc1ccc2c(c1)OCO2,·,1,·,·,·
COCC#Cc1cnc2c(c1)C(=O)N([C@H](C)CO)C[C@@H](C)[C@@H](CN(C)Cc1ccc3c(c1)OCO3)O2,·,0,·,·,·
Cc1cc2oc(=O)cc(CNc3ccccc3F)c2cc1O,13,1,2,·,·
COC(=O)Cc1c(C)c2ccc(O)c(CNCc3ccc(OC)c(OC)c3)c2oc1=O,·,0,25*,5,-3

# Source: PubChem
